Source: ChEMBL document CHEMBL5598561, “ASAP - In vitro binding kinetics” (2024)

Biological target: Nonstructural protein 3 (Zika virus) (UniProt A0A024AXB9)
Sequence (A0A024AXB9 as listed by the source): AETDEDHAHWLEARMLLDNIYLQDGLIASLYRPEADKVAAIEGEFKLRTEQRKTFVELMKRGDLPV

CCc1cc(Cl)cc(C(=O)Nc2ccc3c(c2)CNC3)c1
pKD (PRVABC59, Concentration 10.0 uM, Immobilization level 10000.0 pg/mm2, Rmax 7.0 pg/mm2, ka 456970.038 M-1s-1, kd 1.322 1/s): 5.54 | pKD (PRVABC59, Concentration 10.0 uM, Immobilization level 12000.0 pg/mm2, Rmax 55.0 pg/mm2, ka 33985.237 M-1s-1, kd 0.743 1/s): 4.66 | pKD (PRVABC59, Concentration 10.0 uM, Immobilization level 13000.0 pg/mm2, Rmax 17.0 pg/mm2, ka 179212.289 M-1s-1, kd 1.129 1/s): 5.2

N#C[C@H](Nc1ccc2c(c1)CNC2)c1cc(Cl)cc(C2CC2)c1
pKD (PRVABC59, Concentration 10.0 uM, Immobilization level 10000.0 pg/mm2, Rmax 28.0 pg/mm2, ka 179746.524 M-1s-1, kd 1.36 1/s): 5.12 | pKD (PRVABC59, Concentration 10.0 uM, Immobilization level 12000.0 pg/mm2, Rmax 42.0 pg/mm2, ka 91353.604 M-1s-1, kd 0.386 1/s): 5.37 | pKD (PRVABC59, Concentration 10.0 uM, Immobilization level 13000.0 pg/mm2, Rmax 52.0 pg/mm2, ka 98756.182 M-1s-1, kd 0.944 1/s): 5.02

COc1cc(Br)cc(C(=O)Nc2ccc3c(c2)CNC3)c1
pKD (PRVABC59, Concentration 10.0 uM, Immobilization level 3900.0 pg/mm2, Rmax 30.0 pg/mm2, ka 1022660.121 M-1s-1, kd 0.519 1/s): 6.29 | pKD (PRVABC59, Concentration 10.0 uM, Immobilization level 4900.0 pg/mm2, Rmax 37.0 pg/mm2, ka 628733.109 M-1s-1, kd 0.436 1/s): 6.16 | pKD (PRVABC59, Concentration 10.0 uM, Immobilization level 5500.0 pg/mm2, Rmax 32.0 pg/mm2, ka 715576.018 M-1s-1, kd 0.434 1/s): 6.22 | pKD (PRVABC59, Concentration 10.0 uM, Immobilization level 10000.0 pg/mm2, Rmax 31.0 pg/mm2, ka 878454.345 M-1s-1, kd 0.618 1/s): 6.15 | pKD (PRVABC59, Concentration 10.0 uM, Immobilization level 12000.0 pg/mm2, Rmax 51.0 pg/mm2, ka 505054.059 M-1s-1, kd 0.503 1/s): 6 | pKD (PRVABC59, Concentration 10.0 uM, Immobilization level 13000.0 pg/mm2, Rmax 45.0 pg/mm2, ka 775706.649 M-1s-1, kd 0.539 1/s): 6.16

O=C(Nc1ccc2c(c1)CNC2)c1cc(Cl)cc2c1CCC2
pKD (PRVABC59, Concentration 10.0 uM, Immobilization level 10000.0 pg/mm2, Rmax 25.0 pg/mm2, ka 106816.236 M-1s-1, kd 0.472 1/s): 5.36 | pKD (PRVABC59, Concentration 10.0 uM, Immobilization level 12000.0 pg/mm2, Rmax 64.0 pg/mm2, ka 30866.003 M-1s-1, kd 0.225 1/s): 5.14 | pKD (PRVABC59, Concentration 10.0 uM, Immobilization level 13000.0 pg/mm2, Rmax 31.0 pg/mm2, ka 79832.742 M-1s-1, kd 0.384 1/s): 5.32

O=C(Nc1ccc2c(c1)CNC2)c1cc(Br)cc2c1OCO2
pKD (PRVABC59, Concentration 10.0 uM, Immobilization level 10000.0 pg/mm2, Rmax 23.0 pg/mm2, ka 221801.012 M-1s-1, kd 2.02 1/s): 5.04 | pKD (PRVABC59, Concentration 10.0 uM, Immobilization level 12000.0 pg/mm2, Rmax 42.0 pg/mm2, ka 116147.62 M-1s-1, kd 1.164 1/s): 5 | pKD (PRVABC59, Concentration 10.0 uM, Immobilization level 13000.0 pg/mm2, Rmax 30.0 pg/mm2, ka 164731.302 M-1s-1, kd 1.67 1/s): 4.99

CNC(=O)[C@H](Nc1ccc2c(c1)CNC2)c1cc(Cl)cc(C2CC2)c1
pKD (PRVABC59, Concentration 10.0 uM, Immobilization level 10000.0 pg/mm2, Rmax 21.0 pg/mm2, ka 735105.2 M-1s-1, kd 0.212 1/s): 6.54 | pKD (PRVABC59, Concentration 10.0 uM, Immobilization level 12000.0 pg/mm2, Rmax 44.0 pg/mm2, ka 423211.762 M-1s-1, kd 0.126 1/s): 6.53 | pKD (PRVABC59, Concentration 10.0 uM, Immobilization level 13000.0 pg/mm2, Rmax 34.0 pg/mm2, ka 634638.949 M-1s-1, kd 0.171 1/s): 6.57

O=C(Nc1cc(Cl)cc(C(=O)Nc2ccc3c(c2)CNC3)c1)OCc1ccccc1
pKD (PRVABC59, Concentration 1.0 uM, Immobilization level 3900.0 pg/mm2, Rmax 38.0 pg/mm2, ka 196121.646 M-1s-1, kd 0.113 1/s): 6.24 | pKD (PRVABC59, Concentration 1.0 uM, Immobilization level 4900.0 pg/mm2, Rmax 45.0 pg/mm2, ka 144681.299 M-1s-1, kd 0.064 1/s): 6.35 | pKD (PRVABC59, Concentration 1.0 uM, Immobilization level 4900.0 pg/mm2, Rmax 45.0 pg/mm2, ka 172692.705 M-1s-1, kd 0.081 1/s): 6.33 | pKD (PRVABC59, Concentration 1.0 uM, Immobilization level 5500.0 pg/mm2, Rmax 49.0 pg/mm2, ka 194075.024 M-1s-1, kd 0.087 1/s): 6.35 | pKD (PRVABC59, Concentration 1.0 uM, Immobilization level 5500.0 pg/mm2, Rmax 54.0 pg/mm2, ka 112858.156 M-1s-1, kd 0.052 1/s): 6.33 | pKD (PRVABC59, Concentration 10.0 uM, Immobilization level 3900.0 pg/mm2, Rmax 44.0 pg/mm2, ka 164681.147 M-1s-1, kd 0.126 1/s): 6.12

CCc1nc2c(C(=O)Nc3ccc4c(c3)CNC4)cc(Br)cc2[nH]1
pKD (PRVABC59, Concentration 10.0 uM, Immobilization level 10000.0 pg/mm2, Rmax 30.0 pg/mm2, ka 310193.647 M-1s-1, kd 0.373 1/s): 5.92 | pKD (PRVABC59, Concentration 10.0 uM, Immobilization level 12000.0 pg/mm2, Rmax 36.0 pg/mm2, ka 171120.142 M-1s-1, kd 0.256 1/s): 5.83 | pKD (PRVABC59, Concentration 10.0 uM, Immobilization level 13000.0 pg/mm2, Rmax 31.0 pg/mm2, ka 250565.843 M-1s-1, kd 0.327 1/s): 5.88

O=C(Nc1ccc2c(c1)CNC2)c1cc(F)cc2[nH]nnc12
pKD (PRVABC59, Concentration 10.0 uM, Immobilization level 10000.0 pg/mm2, Rmax 22.0 pg/mm2, ka 162374.237 M-1s-1, kd 0.724 1/s): 5.35 | pKD (PRVABC59, Concentration 10.0 uM, Immobilization level 12000.0 pg/mm2, Rmax 50.0 pg/mm2, ka 32556.979 M-1s-1, kd 0.41 1/s): 4.9 | pKD (PRVABC59, Concentration 10.0 uM, Immobilization level 13000.0 pg/mm2, Rmax 48.0 pg/mm2, ka 67317.145 M-1s-1, kd 0.674 1/s): 5

O=C(Nc1ccc2c(c1)CNC2)c1cccc2[nH]ncc12
pKD (PRVABC59, Concentration 10.0 uM, Immobilization level 10000.0 pg/mm2, Rmax 19.0 pg/mm2, ka 1068955.381 M-1s-1, kd 0.689 1/s): 6.19 | pKD (PRVABC59, Concentration 10.0 uM, Immobilization level 12000.0 pg/mm2, Rmax 37.0 pg/mm2, ka 703955.922 M-1s-1, kd 0.285 1/s): 6.39 | pKD (PRVABC59, Concentration 10.0 uM, Immobilization level 13000.0 pg/mm2, Rmax 29.0 pg/mm2, ka 931164.005 M-1s-1, kd 0.45 1/s): 6.32

Cc1cc(NC(=O)c2cc(Cl)cc3[nH]ncc23)ccc1N1CCNCC1
pKD (PRVABC59, Concentration 10.0 uM, Immobilization level 10000.0 pg/mm2, Rmax 68.0 pg/mm2, ka 142841.774 M-1s-1): 4.45 | pKD (PRVABC59, Concentration 10.0 uM, Immobilization level 12000.0 pg/mm2, Rmax 26.0 pg/mm2, ka 204393.234 M-1s-1, kd 2.532 1/s): 4.91 | pKD (PRVABC59, Concentration 10.0 uM, Immobilization level 13000.0 pg/mm2, Rmax 38.0 pg/mm2, ka 209487.853 M-1s-1, kd 3.706 1/s): 4.75

COCCNC(=O)[C@H](Nc1ccc2c(c1)CNC2)c1cc(Cl)cc(C2CC2)c1
pKD (PRVABC59, Concentration 10.0 uM, Immobilization level 10000.0 pg/mm2, Rmax 39.0 pg/mm2, ka 617826.514 M-1s-1, kd 0.092 1/s): 6.83 | pKD (PRVABC59, Concentration 10.0 uM, Immobilization level 12000.0 pg/mm2, Rmax 47.0 pg/mm2, ka 381252.779 M-1s-1, kd 0.077 1/s): 6.7 | pKD (PRVABC59, Concentration 10.0 uM, Immobilization level 13000.0 pg/mm2, Rmax 46.0 pg/mm2, ka 474021.576 M-1s-1, kd 0.094 1/s): 6.7

O=C(Nc1ccc2c(c1)[C@H]1CC[C@H]2N1)c1cc(Cl)cc2[nH]ncc12
pKD (PRVABC59, Concentration 10.0 uM, Immobilization level 3900.0 pg/mm2, Rmax 29.0 pg/mm2, ka 207440.056 M-1s-1, kd 1.881 1/s): 5.04 | pKD (PRVABC59, Concentration 10.0 uM, Immobilization level 4900.0 pg/mm2, Rmax 21.0 pg/mm2, ka 356637.156 M-1s-1, kd 1.239 1/s): 5.46 | pKD (PRVABC59, Concentration 10.0 uM, Immobilization level 5500.0 pg/mm2, Rmax 38.0 pg/mm2, ka 209576.876 M-1s-1, kd 1.619 1/s): 5.11 | pKD (PRVABC59, Concentration 10.0 uM, Immobilization level 10000.0 pg/mm2, Rmax 35.0 pg/mm2, ka 240196.621 M-1s-1, kd 1.957 1/s): 5.09 | pKD (PRVABC59, Concentration 10.0 uM, Immobilization level 12000.0 pg/mm2, Rmax 27.0 pg/mm2, ka 216801.208 M-1s-1, kd 1.112 1/s): 5.29 | pKD (PRVABC59, Concentration 10.0 uM, Immobilization level 13000.0 pg/mm2, Rmax 42.0 pg/mm2, ka 287948.566 M-1s-1, kd 1.743 1/s): 5.22

O=C(Nc1ccc2c(n1)CNC2)c1cc(Cl)cc2[nH]ncc12
pKD (PRVABC59, Concentration 10.0 uM, Immobilization level 3900.0 pg/mm2, Rmax 29.0 pg/mm2, ka 330423.124 M-1s-1, kd 0.318 1/s): 6.02 | pKD (PRVABC59, Concentration 10.0 uM, Immobilization level 4900.0 pg/mm2, Rmax 43.0 pg/mm2, ka 188485.066 M-1s-1, kd 0.307 1/s): 5.79 | pKD (PRVABC59, Concentration 10.0 uM, Immobilization level 5500.0 pg/mm2, Rmax 45.0 pg/mm2, ka 189855.655 M-1s-1, kd 0.314 1/s): 5.78 | pKD (PRVABC59, Concentration 10.0 uM, Immobilization level 10000.0 pg/mm2, Rmax 55.0 pg/mm2, ka 105317.175 M-1s-1, kd 0.527 1/s): 5.3 | pKD (PRVABC59, Concentration 10.0 uM, Immobilization level 12000.0 pg/mm2, Rmax 96.0 pg/mm2, ka 37343.204 M-1s-1, kd 0.288 1/s): 5.11 | pKD (PRVABC59, Concentration 10.0 uM, Immobilization level 13000.0 pg/mm2, Rmax 49.0 pg/mm2, ka 130791.962 M-1s-1, kd 0.347 1/s): 5.58

Nc1cc(Cl)cc(C(=O)Nc2ccc3c(c2)CNC3)c1N
pKD (PRVABC59, Concentration 10.0 uM, Immobilization level 10000.0 pg/mm2, Rmax 26.0 pg/mm2, ka 624754.243 M-1s-1, kd 0.161 1/s): 6.59 | pKD (PRVABC59, Concentration 10.0 uM, Immobilization level 12000.0 pg/mm2, Rmax 44.0 pg/mm2, ka 261141.936 M-1s-1, kd 1.029 1/s): 5.4 | pKD (PRVABC59, Concentration 10.0 uM, Immobilization level 13000.0 pg/mm2, Rmax 23.0 pg/mm2, ka 816818.479 M-1s-1, kd 0.326 1/s): 6.4

O=C(Nc1ccc2c(c1)CNC2)c1cc(Br)cc2ccccc12
pKD (PRVABC59, Concentration 10.0 uM, Immobilization level 10000.0 pg/mm2, Rmax 20.0 pg/mm2, ka 1054680.734 M-1s-1, kd 0.691 1/s): 6.18 | pKD (PRVABC59, Concentration 10.0 uM, Immobilization level 12000.0 pg/mm2, Rmax 63.0 pg/mm2, ka 507441.603 M-1s-1, kd 0.463 1/s): 6.04 | pKD (PRVABC59, Concentration 10.0 uM, Immobilization level 13000.0 pg/mm2, Rmax 45.0 pg/mm2, ka 357590.388 M-1s-1, kd 0.673 1/s): 5.72
